Experimental data: the supplement of paper PMC11417369
Whole data set: some 25,000 sequences, median “ln(normalized median fluorescence intensity)” near 9.3, cut for the highest 2% near 10. This is one part of a sample in which the highest values are shown more often than they occur.

What follows are sequences tested on PF3D7_0420300 AP2 domain 1 (GST-tagged) (assay: gcPBM binding intensity (ln(normalized median fluorescence intensity)); higher = stronger DNA binding).
How it was run: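 Plasmodium falciparum DNA-binding domains carrying a GST tag were expressed in E. coli and applied for 1 h, at about 25 μg on average, to an Agilent 4 × 180k array. The array held primer-extended double-stranded 36-bp intergenic genomic probes together with negative controls, and binding took place in 1× PBS with 1% milk, 0.2 mg/ml BSA, 0.5% salmon testes DNA and 0.03% Triton X-100. An Alexa488 anti-GST antibody detected bound protein, and the array was scanned at 488 nm. Binding intensity is taken as the highest Masliner-normalised natural-log median intensity across replicate spots of either probe orientation.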

Row | Sequence | gcPBM binding intensity (ln)
1 | TTCTATATTTTAGCTGATAATATTATGAGCTTCACT [XGTACX_negctrl_site427] | 9.08
2 | TACACCCATGGACACACACACACGCATAAAAAAAAA [CACACA_site4933] | 9.93
3 | AGTATACACGAACACACACACACATATATAAATATA [CACACA_site6913] | 10.3
4 | TACACCCACCCACATACACACACATACACATATATA [CACACA_site8503] | 10.2
5 | CAATTTATAAAGAAAACACACATATACCTATATACA [CACACA_site6710] | 9.55
6 | TAAAAATAGTATACAACACACGAGGGAAAATAAAGT [CACACA_site3837] | 10.2
7 | GAAAAGAAAAATAAACGTACATAAATATTAACATTA [XGTACX_site8213] | 9.2
8 | TTAACAAATAAACACACACACACACCCAAAAAAAAA [CACACA_site8068] | 10.1
9 | CACGCGCCCGGACACACACACACACCCATATATATA [CACACA_site5251] | 10.2
10 | TGTAGAAATGGGTGCACACACATATAAAATCTATAT [CACACA_site7224] | 9.66
11 | TCTCATAGTAAACACACACACACACCCACATATATA [CACACA_site5034] | 10.3
12 | TTATACTAAATGAACACACACACATATATATATATA [CACACA_site99] | 9.81
13 | AAAAAAAAAAGACACACACACAAAAAAAGATATATA [CACACA_site6645] | 10.2
14 | TATATATATATATATACATGCATACATATACATACA [TGCATGCA_site897] | 9.14
15 | AACAAAATTGAAGGAACACACATACAGATATATATA [CACACA_site4264] | 9.81
16 | TGAGAGTTCTCATATGCACACAAAAAACTTTCATTT [CACACA_site7898] | 9.28
17 | TATATATAGAAACACACACACACACCCAAGCGTAGC [CACACA_site63] | 10.2
18 | AAATGAATAAATAGGTCACACACAAATATATATAAA [CACACA_site8764] | 9.91
19 | CCTTTATAATTGGAAACACACATATAAAGTATATAT [CACACA_site3900] | 9.2
20 | GAAATGGGTAAACATACACACACACCGATATATATA [CACACA_site8610] | 9.93
21 | ATATAATTATAAAATAAACACACATATATATTTATA [CACACA_site8039] | 9.48
22 | AAAAAAAAAAAAAAATACAAGCACATTTATATAAGC [GTGCAC_negctrl_site695] | 9.46
23 | GAATAAAAAATTGGCACACATAAATATATGGATATA [CACACA_site3047] | 9.46
24 | AGCACCCACCAACACACACACACACCCACCCACCGA [CACACA_site368] | 10.3
25 | TATATATATTTATACACACACATATATTTATATATT [CACACA_site484] | 9.7
26 | AATTAGATACTAACAAGTACATATATATATATATAT [XGTACX_site2252] | 9.59
